Results published in PubChem BioAssay (NCI).
Compounds without any hit were thinned out: in the full panel of roughly 83,000, 20% have a hit.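 96-well plates, one dose, 48 hours. Percent growth reported; active if below 10.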 Unmarked numbers belong to inactive results. The source made the active and inactive calls.

Columns and labels:
Test in all cases: NCI-60 one-dose screen, 48 h (100 = growth as untreated, 0 = no growth, -100 = all killed)
NCI-H226 lung = details: 10 µM unless noted
NCI-H322M lung = details: 10 µM unless noted
NCI-H522 lung = details: 10 µM unless noted
U251 CNS = details: 10 µM unless noted
EKVX NSCLC = details: 10 µM unless noted
CCRF-CEM leukemia = details: 10 µM unless noted
SK-OV-3 ovarian = details: 10 µM unless noted
IGROV1 ovarian = details: 10 µM
HS 578T breast = details: 10 µM unless noted
T-47D breast = details: 10 µM unless noted
BT-549 breast = details: 10 µM
MCF7 breast = details: 10 µM unless noted
HCC-2998 colon = details: 10 µM unless noted
SNB-19 CNS = details: 10 µM unless noted
TK-10 renal = details: 10 µM unless noted
SR leukemia = details: 10 µM
RPMI-8226 leukemia = details: 10 µM unless noted
HOP-92 NSCLC = details: 10 µM unless noted
HOP-62 NSCLC = details: 10 µM unless noted

SMILES	growth (NCI-H226 lung)	growth (NCI-H322M lung)	growth (NCI-H522 lung)	growth (U251 CNS)	growth (EKVX NSCLC)	growth (CCRF-CEM leukemia)	growth (SK-OV-3 ovarian)	growth (IGROV1 ovarian)	growth (HS 578T breast)	growth (T-47D breast)	growth (BT-549 breast)	growth (MCF7 breast)	growth (HCC-2998 colon)	growth (SNB-19 CNS)	growth (TK-10 renal)	growth (SR leukemia)	growth (RPMI-8226 leukemia)	growth (HOP-92 NSCLC)	growth (HOP-62 NSCLC)
O=CN1N=C(c2ccccc2)CC1c1sc(N(CCCl)CCCl)nc1Cl (stereo unspecified)	85.1%	82.4%	70.8%	96.5%	89.5%	104%	79.2%	96%	90.2%	83%	95.3%	90.1%	103%						
O=C(Nc1ccc(S(=O)(=O)F)cc1)Oc1ccccc1	99.5%	94.8%		96.8%		88.1%	102%	99.1%			98.2%		110%	97.6%	96.5%	99.9%	92.3%		
O=[N+]([O-])c1cc([N+](=O)[O-])c(Cl)c(Cl)c1Cl	52.8%	96.5%	-86.5% (active)	-79.4% (active)	67.4%	-22.3% (active)		22%		-27.9% (active)		2.17% (active)	78.8%	73.5%	-99.5% (active)	-5% (active)	12.8%	2.39% (active)	
CNC(C)Cc1ccccc1 (stereo unspecified) (tested in a mixture with another compound)	99.5%	89.2%	82.4%	89.9%		105%	92.8%	101%	106%	90.5%	109%	97.3%	101%	105%	92.8%	108%			
COc1cc[c]([Hg][Cl])cc1	100%	99.1%	-73.8% (active)		76.3%	-20.8% (active)	120%	15.1%	30.5%	-3.04% (active)		27.9%	88.7%	28.6%	114%	-10.3% (active)		90.1%	
CC(=O)O[C@H]1CCC2C3CCC4=C/C(=N/O)CCC4(C)C3CCC21C (stereo partly specified)	98.1%		83.2%	83.3%	88.5%		104%	87.6%	55.2%	95.6%	84.9%	110%	83.9%	90.7%	103%	36.7%	89.4%	89.8%	93.4%
CC(C)CCC1(CCO)C(=O)NC(=S)NC1=O	105%	105%		97.2%	105%	115%	108%	116%	114%	112%	109%	109%		105%	114%	114%		89.5%	
Nc1ccc([N+](=O)[O-])c2c1Oc1ccccc1O2	87.4%	93.9%		90.2%	91.9%	91.2%	88.9%	28%	100%	72.7%	87%	101%	108%	80.8%	94.4%		105%	84.4%	
CCOCC1(CCc2ccccc2)C(=O)NC(=S)NC1=O	106%	114%		101%	116%	100%	112%	107%	106%	99.3%	105%	103%		105%	115%	92.7%	104%	101%	
CNC(=O)Oc1ccccc1	102%	107%		108%		111%	108%	116%			105%	87%	119%	97%	122%		96.4%		
c1ccc(-c2ccc3ccccc3[o+]2)cc1	85.4%		81.2%	93.4%	87.1%	92.4%	89.4%	82.7%	94.1%	75.6%		67%	108%		139%	84.5%	86.4%	83.2%	96.2%
NS(=O)(=O)c1nc[nH]c1[N+](=O)[O-]	99.4%	110%	109%		117%	106%	101%	115%	112%	99.8%		94.9%	100%	105%	99.5%	102%	101%	68.1%	
O=C(NCCNC(=O)c1ccc([As](O)O)cc1)c1ccc([As](O)O)cc1	109%	102%	103%	103%	103%	105%	104%	110%	91.7%	100%	111%	99.7%	100%	106%	111%	101%	114%		
N#[N+]c1nc2nc(N)[nH]c(=O)c2[nH]1	98%		94.8%	91.5%	100%	95.1%		107%	92.9%			90.7%		99.8%		94.2%	97%	93.2%	92.5%
CC(=O)O[C@H]1CCC2(C)C(=CCC3C2CCC2(C)/C(=N/OC(=O)c4ccc(N(CCCl)CCCl)cc4)CCC32)C1 (stereo partly specified)	101%		27.6%	-27.2% (active)	23.1%		102%	11.6%	27%	17.7%		39%	80.3%	37.7%	79.8%	-24.9% (active)	26.6%	76.1%	-60.8% (active)
Nc1c(Br)cc([N+](=O)[O-])cc1[N+](=O)[O-]	92.9%		105%	101%	93.6%	118%	107%		106%	107%	110%	103%	102%		114%	111%	105%	120%	117%
O=C(CF)N(O)c1ccc(/C=C/c2ccccc2)cc1	-22.9% (active)	71.4%	60.6%	35.6%	98.5%	13.5%	65.6%	40.8%	99%	26%		16.5%	25.4%	54.3%	67.4%				
COc1cc(/C=C\c2cc(OC)c(OC)c(OC)c2)cc(N/C=C\C(=O)c2ccc(OC(F)(F)F)cc2)c1OC	54.4%	42.4%	-54.8% (active)	14.8%		8.99% (active)	19.9%	48.3%	29.4%	37.9%	44.8%			74.6%		4.84% (active)	11.8%		
CC(/C=N/N=C(N)N)=N\N=C(N)N	95.8%	10%	61.5%	77.8%	89.8%	53%	84.9%		69.3%	40.8%		76.8%	-62.9% (active)		62%		74.3%		
CC[CH2][Pb]([CH2]CC)([CH2]CC)[O]C(=O)C(F)(F)F	-61.6% (active)	-98.3% (active)		-87.4% (active)			-74.6% (active)	-78.8% (active)	-10.4% (active)	-68.1% (active)		-79.7% (active)	-84.4% (active)						
CCOc1cc(C=C(C#N)C#N)cc(Br)c1O	106%	98.1%	100%	96.5%	104%	102%	116%	109%	107%	98.5%	99.1%	96%			102%		105%		
O1[As]2O[As]3O[As]1O[As](O2)O3	0.918% (active)	38.2%	-63.4% (active)	-69.2% (active)	5.14% (active)	13.1%	38%	14.6%		22.9%	-12.1% (active)	6.19% (active)	23.3%					-24.4% (active)	
